# Laboratory results: PubChem BioAssay (NCI)
# Compounds without any hit were thinned out: in the full panel of roughly 83,000, 20% have a hit.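 96-well plates, one dose, 48 hours. Percent growth reported; active if below 10.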 Values without a mark were called inactive. The source made the active and inactive calls.
# Tests used:
# Experiment in all cases: NCI-60 one-dose screen, 48 h (100 = growth as untreated, 0 = no growth, -100 = all killed)
# NCI-H23 lung = conditions: 10 µM
# HOP-92 NSCLC = conditions: 10 µM
# K-562 leukemia = conditions: 10 µM
# MDA-MB-231 breast = conditions: 10 µM
# RXF 393 renal = conditions: 10 µM
# LOX IMVI melanoma = conditions: 10 µM
# EKVX NSCLC = conditions: 10 µM
# UO-31 renal = conditions: 10 µM
# CCRF-CEM leukemia = conditions: 10 µM
# MOLT-4 leukemia = conditions: 10 µM
# SR leukemia = conditions: 10 µM
# HS 578T breast = conditions: 10 µM
# MDA-MB-468 breast = conditions: 10 µM unless noted
# A549/ATCC NSCLC = conditions: 10 µM
# HT29 colon = conditions: 10 µM
# NCI/ADR-RES ovarian = conditions: 10 µM
# T-47D breast = conditions: 10 µM
# NCI-H460 lung = conditions: 10 µM
# OVCAR-5 ovarian = conditions: 10 µM
SMILES,growth (NCI-H23 lung),growth (HOP-92 NSCLC),growth (K-562 leukemia),growth (MDA-MB-231 breast),growth (RXF 393 renal),growth (LOX IMVI melanoma),growth (EKVX NSCLC),growth (UO-31 renal),growth (CCRF-CEM leukemia),growth (MOLT-4 leukemia),growth (SR leukemia),growth (HS 578T breast),growth (MDA-MB-468 breast),growth (A549/ATCC NSCLC),growth (HT29 colon),growth (NCI/ADR-RES ovarian),growth (T-47D breast),growth (NCI-H460 lung),growth (OVCAR-5 ovarian)
C[C@H]1[C@H](OC(=O)CCC(=O)N(CCCc2cn(-c3ccc([N+](=O)[O-])cc3)nn2)CCNc2ccnc3cc(Cl)ccc23)O[C@@H]2OC3(C)CC[C@H]4[C@H](C)CC[C@@H]1[C@@]24OO3,43.4%,24.9%,8.36% (active),50.2%,26.1%,21.7%,46.8%,18.3%,26.3%,2.71% (active),-15.2% (active),52.8%,31.2%,,,,,,
O=C(/C=C/c1cccc(Br)c1)c1nc2ccccc2n1Cc1ccc(F)cc1,34%,19.3%,5.36% (active),,6.83% (active),,,41.8%,-18.8% (active),3.41% (active),-7.31% (active),,4.89% (active),52.2%,7.15% (active),8.54% (active),17.9%,,
O=C(/C=C/c1ccc(Cl)cc1)c1nc2ccccc2n1Cc1ccc(Br)cc1,61.9%,40.2%,13.6%,,37.6%,,,42.6%,-10.9% (active),-0.283% (active),5.41% (active),,9.05% (active),,38.1%,,28%,58.1%,89.9%
CC[C@]12C=CCN3CC[C@@]4(c5ccc(OC)cc5N(C)[C@H]4[C@@](O)(C(=O)OC)[C@@H]1OC(=O)CCCC[P+](c1ccc(OC)cc1)(c1ccc(OC)cc1)c1ccc(OC)cc1)[C@@H]32,-90.7% (active),-74.5% (active),1.01% (active),-97.4% (active),-90.4% (active),-96.4% (active),-59.7% (active),15.5%,-59.1% (active),-26.2% (active),23.2%,-67.5% (active),-92.7% (active),-83.7% (active),,84.3%,-46.6% (active),-87% (active),-98.6% (active)
O=C(/C=C/c1ccccc1)c1nc2ccccc2n1Cc1ccc(Br)cc1,-71.5% (active),-54% (active),-17.2% (active),,-94.8% (active),,,-94.9% (active),-7.81% (active),-12% (active),-19.5% (active),,,,-60.3% (active),,-31.3% (active),,
C=CC[Se]C(=O)c1cncc(C(=O)[Se]CC=C)c1,-74.7% (active),-18% (active),-15.7% (active),,-91.9% (active),,,-98.4% (active),-39.9% (active),-22.9% (active),-13.3% (active),,,7.53% (active),-14.4% (active),,,-14% (active),
CC(=O)Oc1ccccc1C(=O)NC([Se])=NC1CCCCC1,-0.217% (active),32%,61.8%,,-68.3% (active),,-59% (active),-87.7% (active),28.5%,29.4%,41.4%,,,,32.1%,,,6.6% (active),
COc1cc2cc(C(=O)N3C[C@@H](CCl)c4c3cc(OC(=O)N3CCN(C)[C@@H]5CSSC[C@H]53)c3ccccc43)[nH]c2c(OC)c1OC,-80.6% (active),-40.2% (active),-6.55% (active),-51.3% (active),-93.8% (active),-90.2% (active),,-52% (active),-23.1% (active),-27.3% (active),-13.9% (active),-36% (active),-86.3% (active),,-50.7% (active),-56.1% (active),-11.8% (active),,-20.4% (active)
COCCOCCOCCOc1ccc(-n2cc(-c3ccc(O[C@H]4O[C@@H]5OC6(C)CC[C@H]7[C@H](C)CC[C@@H]([C@H]4C)[C@@]57OO6)cc3)nn2)cc1,27.2%,83.2%,28.6%,79.9%,69.4%,36.1%,,11.5%,53.7%,21.2%,33.8%,43.9%,,,48.1%,,,,72%
O=C(NC([Se])=NC1CCCCC1)c1ccccc1,19%,112%,59.2%,,20.5%,,,6.45% (active),54.5%,57.4%,51.4%,,55%,,29.7%,23.3%,,,62.2%
CC(=O)Oc1ccccc1C(=O)[Se]C(=NC(C)C)NC(C)C,,-49.2% (active),-29.6% (active),-50.5% (active),-98.3% (active),-80% (active),-94% (active),-100% (active),-1.77% (active),-15.4% (active),-27.5% (active),-15.6% (active),-64.4% (active),-3.31% (active),,,,-70.2% (active),
